From PubChem BioAssay
Most compounds without a hit are left out; they make up all but 9.3% or so of the library.
HCMV inh: human cytomegalovirus inhibition | HFF cells, HCMV-luciferase reporter, 72 h; stronger effect = lower value | activity change, negative = inhibition, % at 57.5 µM | actives 4.5% (n = 410,000) | AID 1259415; in the data active = activity change below about -60%; inconclusive = no clear call, values can overlap the other calls; inactive = above about -39%
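Cell-based, HFFs, 1000 cells/well, 16 h 37C; cpds in DMSO + HCMV-luc, MOI 1 PFU/cell; 72 h 37C; OneGlo luminescence after 5 min RT; norm. to buffer vs Salinomycin 10uM.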
VACV mCherry inh: inhibitors of vaccinia virus infection (mCherry reporter signal); Vaccinia virus mCherry reporter infection, fluorescence; Potency, µM (titrated, usually from 36.5 µM), usual class: inhibitors; actives 0.63% (n = 310,000); calls by dose curve; tested in A549 cells; note: nearly all actives have a fitted effect of over 35% in size
HCV inh: inhibitors of hepatitis C virus infection; actives 3.4% (n = 340,000); Potency, µM (titrated, usually from 41.8 µM), hits mostly inhibitors; Huh7.5.1 HCVcc-Cre infection, luciferase reporter, 44 h
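Antiviral activity was scored by luciferase reporter output from cells infected with HCVcc-Cre (~0.5 moi) in presence of compound, 44 h infection period, cells seeded 1,000/well 4 h prior.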
Vaccinia Venus: vaccinia inhibition (Venus reporter) | actives 0.46% (n = 330,000) | Potency, µM (series often up to 36.5 µM), most hits filed as inhibitors | Vaccinia virus Venus reporter expression, fluorescence; calls by dose curve; tested in A549 cells; note: nearly all actives have a fitted effect of over 30% in size
Sm TGR inh: inhibitors of Schistosoma mansoni thioredoxin glutathione reductase. Q962Y6. purified TGR, DTNB reduction, TNB absorbance 405 nm. Potency, µM (highest dose often 114 µM), hits mostly inhibitors. actives 3% (n = 360,000). AID 485364; note: nearly all actives have a fitted effect of over 60% in size
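First, TGR (20 nM dispensed) and NADPH were mixed with compound. Second, a 15 min room-temperature incubation followed. Third, further NADPH and then DTNB were added to start the reaction. Finally, TNB absorbance was monitored kinetically.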
FMDV antiviral: antivirals against foot and mouth disease virus; Potency, µM (titrated, usually from 57.9 µM), actives largely listed as inhibitors; FMDV antiviral cell-based qHTS; AID 1159524; actives 1.2% (n = 410,000); calls by dose curve; tested in HEK293T cells; note: read-out not given here; nearly all actives have a fitted effect of over 45% in size
Hits are given with their value; - = inactive; ? = inconclusive; . = no result given; ! = not confirmed by another sample; [ ] = dose if it differs, or a comment. Unless noted, calls come from the whole dose curve; as a rule, active = well fitted curve in the direction sought with a large enough effect; inconclusive = small, poorly fitted or top-dose-only effect, or another doubt; inactive = no such curve, though single readings can be large; an effect the other way counts as inactive or inconclusive.

SMILES	HCMV inh	VACV mCherry inh	HCV inh	Vaccinia Venus	Sm TGR inh	FMDV antiviral
O=C(N/C(=C/c1ccc(Br)cc1)C(=O)N1CCOCC1)c1cccs1	-62	-	-	-	-	-
COc1ccc(-n2c(=S)[nH]c(=O)c3cccnc32)cc1	-	-	-	-	17.8µM	-
Cc1nn2c(=O)cc(COC(=O)c3cccc(NC(=O)CCc4ccccc4)c3)nc2s1	-	-	.	-	-	-
COc1cc(NC(=O)C2COc3ccccc3O2)c(OC)cc1Cl (stereo not given)	-	.	?	-	-	?
O=C(/C=C/c1ccncc1)c1ccc2c(c1)OCCO2	-	-	-	-	45µM	28µM
c1ccc(Oc2c3ccccc3nc3ccccc23)cc1	.	-	-	?	5.01µM	-
O=C(Nc1nc(-c2ccc(Cl)s2)cs1)c1ccco1	-	-	?	-	40µM	-
Cn1cc(-c2cc3n(n2)CCC(=O)N3CCCC(=O)NCc2ccc(F)cc2)c2ccccc21	-	-	.	-	-	-
CC(=O)c1ccc(S(=O)(=O)N2CCN(c3ccnc4cc(Cl)ccc34)CC2)cc1	-70	-	.	-	.	?
COc1cc2c(cc1OC(C)=O)CCCCC2=O	-	-	-	-	.	-
COc1cc(OC)c(NC(=O)c2ccc3nc(C(C)C)oc3c2)cc1Cl	-	-	.	-	-	12.6µM
Cc1ccc2c(C)nc(Nc3nc(CSc4nnnn4-c4ccccc4)cc(=O)[nH]3)nc2c1	-101	?	11µM	?	-	-
CC(C)c1ccccc1NC(=O)CSc1nnc(COc2ccccc2Cl)o1	-	-	.	-	-	-
CCOC(=O)c1ccc(N2C(=O)CC(N3CCC(O)(c4ccc(Cl)cc4)CC3)C2=O)cc1 (stereo not given)	-	-	-	-	22µM	?
Cc1noc(C)c1CSc1ncnc2sc3c(c12)CCC(C)C3 (stereo not given)	.	.	-[0.335 µM]	.	-	.
COC(=O)c1cc(C(=O)N2CCOCC2)cc([N+](=O)[O-])c1	-	-	-	-	-	-
O=C1CC(N2CCCc3ccccc32)C(=O)N1c1ccccc1Cl (stereo not given)	-	.	-	-	20µM	-
S=C(NCCc1ccccc1)Nc1ccc(Cl)cc1Cl	-	-[1.46 µM]	-	-	-	-
CC(=O)c1ccc2noc(-c3ccc(Cl)cc3)c2c1	-62	-	-	-	28µM	-
CN(C)c1ccc(N/C(=N\S(=O)(=O)c2cccs2)c2ccccc2)cc1	-68	.	?	.	-	-
CC(C)C1=NOC(C(=O)N2CCC(N3CCC(C(=O)N4CCOCC4)CC3)CC2)C1 (stereo not given)	-	-	-	-	?	-
Cc1ccc(-c2cc3c(N=O)c4ccccc4c-3n[nH]2)cc1	-93.6	-	-	-	-	-
Cc1nc2ccn(Cc3cccnc3)c(=O)c2cc1C(=O)N1CCN(c2ccc(F)cc2)CC1	-	-	.	-	-	-
CCn1c(=O)c2cc(C(=O)NCCCN3CCN(C)CC3)sc2c2ccccc21	?	-	.	-	-	-
CN(C)S(=O)(=O)c1cccc(NC(=O)c2ccc(-n3cncn3)c([N+](=O)[O-])c2)c1	-	-	?	-	-	?
Cc1ccccc1NC(=O)c1ccccc1NC(=O)c1ccccc1F	?	-	-	-	-	-
CCOC(=O)c1cnn(-c2sc(C(=O)OCC)c(C)c2C(=O)OCC)c1N	-68.4	-	?	-	.	.
COc1ccccc1CCc1nnc(CCC(=O)NC(C)Cc2cccc(C)n2)o1 (stereo not given)	-	-	-	-	-	-
Cn1nnnc1Sc1ncnc2scc(-c3ccc4c(c3)OCO4)c12	-86.1	.	.	.	.	-
